Where “and” joins values, the source holds several entries; their conditions need not be identical. Equal entries are not always repeated. Inconclusive results are not listed. Where a call stands in place of a potency, no number is given. A structure can be active in one record and inactive in another. Calls of active or inactive are those of the source. Calls come from the whole dose curve; as a rule, active = well fitted inhibition curve with a large enough effect; inconclusive = small, poorly fitted or top-dose-only effect; inactive = flat fitted curve, though single readings scatter.
Potency is the fitted concentration of half-maximal effect.

The first assay concerns MKL-2. Nature of the assay: qHTS assay to identify novel small-molecules to repurpose for Merkel cell carcinoma treatment (AID 1296009). Note: nearly all actives have a fitted effect of over 60% in size. As to conditions: MCC and control cell lines, CellTiter-Glo viability, 72 h; series mostly up to 46 µM; activity change, negative = cytotoxicity: at the top concentration. Summed up: (§1)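 Luminescence from CellTiter-Glo, read 10 min after addition at room temperature, reported viability following a 72 hr, 37 degree celsius treatment with NPC or MIPE compounds in titration; values normalized to plate controls.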
For `CN(C)C(=N)N=C(N)N`, the Potency result was “inactive”.

Turning to `CC12CC3CC(C)(C1)CC(N)(C3)C2`, the “activity change, negative = cytotoxicity” value is 6.53% (inactive).

For the molecule `Clc1ccc2c(c1)C(N1CCNCC1)=Nc1ccccc1O2`, the Potency result is “inactive”.

On to `CCOC(=O)Nc1ccc(NCc2ccc(F)cc2)nc1N`, for which the Potency result is “inactive”.

On to `NCCCCCC(=O)O`, for which the Potency result was “inactive”.

With `O=C(c1ccc(OCCN2CCCCC2)cc1)c1c(-c2ccc(O)cc2)sc2cc(O)ccc12`, the Potency was 15 µM (active).

For `C[C@H]1c2cccc(O)c2C(O)=C2C(=O)[C@]3(O)C(O)=C(C(N)=O)C(=O)[C@@H](N(C)C)[C@@H]3[C@@H](O)[C@@H]21`, the “activity change, negative = cytotoxicity” value is 0.527% (inactive).

With `Cn1c(=O)c2c(ncn2C)n(C)c1=O`, the Potency result is “inactive”.

As for `CN1C2CCC1CC(OC(=O)C(CO)c1ccccc1)C2` (configuration not stated), the “activity change, negative = cytotoxicity” value was 5.07% (inactive).

For the molecule `CS(=O)(=O)Nc1ccc([N+](=O)[O-])cc1Oc1ccccc1`, the Potency result is “inactive and 14.8 µM (active)”.

Take `Cn1cnc2c1c(=O)[nH]c(=O)n2C`: the “activity change, negative = cytotoxicity” value was 3.08% (inactive).

Regarding `CC(C)C(=O)Nc1ccc([N+](=O)[O-])c(C(F)(F)F)c1`, the “activity change, negative = cytotoxicity” value was -26.3% (inactive).

`O=c1c(O)c(-c2ccc(O)c(O)c2)oc2cc(O)cc(O)c12`: the Potency entry was “inactive”.

On to `CN(C)c1nc(N(C)C)nc(N(C)C)n1`, for which the Potency entry is “inactive”.

As for `CC(C(=O)O)c1cccc(C(=O)c2ccccc2)c1` (configuration not stated), the Potency result is “inactive”.

With `CCCNCC(O)COc1ccccc1C(=O)CCc1ccccc1` (configuration not stated), the “activity change, negative = cytotoxicity” value was -27.2% (inactive).

In the case of `Clc1ccc(C(c2ccccc2Cl)C(Cl)Cl)cc1` (configuration not stated), the “activity change, negative = cytotoxicity” value was -25.7% (inactive).

With `Nc1ccn([C@H]2CC[C@@H](CO)O2)c(=O)n1`, the Potency entry was “inactive”.

Consider `NS(=O)(=O)c1cc2c(cc1Cl)NCNS2(=O)=O`, for which the Potency entry was “inactive”.

In the case of `Nc1nc2c(ncn2COC(CO)CO)c(=O)[nH]1`, the Potency entry was “inactive and 7.43 µM (active)”.

Regarding `NC(=O)NO`, the Potency result is “inactive and 372 nM (active)”.

As to `CC(C)NCC(O)COc1ccc(CCOCC2CC2)cc1` (configuration not stated), the Potency entry was “inactive”.

As to `COc1ccc(CCN(C)CCCC(C#N)(c2ccc(OC)c(OC)c2)C(C)C)cc1OC` (configuration not stated), the Potency entry was “inactive”.

Take `C[C@@H]1CC(=O)NN=C1c1ccc(NN=C(C#N)C#N)cc1`: the Potency is 8.41 µM (active) and 7.5 µM (active).

Turning to `CS(=O)(=O)CCNCc1ccc(-c2ccc3ncnc(Nc4ccc(OCc5cccc(F)c5)c(Cl)c4)c3c2)o1`, the Potency is 11.9 µM (active).

With `COc1nc(C)nc(Cl)c1NC1=NCCN1`, the Potency entry is “inactive”.

As to `Cc1ccc(-c2cc(C(F)(F)F)nn2-c2ccc(S(N)(=O)=O)cc2)cc1`, the Potency entry was “inactive”.

`O=C1N(c2ccccc2)c2ccccc2C1(Cc1ccncc1)Cc1ccncc1`: the Potency entry was “inactive”.

For `CN1C(C(=O)Nc2ccccn2)=C(O)c2ccccc2S1(=O)=O`, the “activity change, negative = cytotoxicity” value was -13.4% (inactive).

As to `Cc1cnc(C(=O)NCCc2ccc(S(=O)(=O)NC(=O)NC3CCCCC3)cc2)cn1`, the “activity change, negative = cytotoxicity” value is 8.09% (inactive).

With `CCc1cccc2c3c([nH]c12)C(CC)(CC(=O)O)OCC3` (configuration not stated), the Potency result was “inactive”.

Consider `O=C1Cc2cc(CCN3CCN(c4nsc5ccccc45)CC3)c(Cl)cc2N1`, for which the Potency was 11.9 µM (active) and 14.8 µM (active).

In the case of `Cc1cn([C@H]2C=C[C@@H](CO)O2)c(=O)[nH]c1=O`, the Potency result was “inactive”.

For `CC(C)(C)C(=O)Oc1ccc(S(=O)(=O)Nc2ccccc2C(=O)NCC(=O)O)cc1`, the Potency result was “inactive”.

The test system of the next assay is NIH3T3. Described as above. Conditions: MCC and control cell lines, CellTiter-Glo viability, 72 h; series mostly up to 44.8 µM; activity change, negative = cytotoxicity: at the top concentration. Summed up: as §1
On the technique in general: In ATP-based viability assays light output follows the ATP content of the culture.
`CCOC(=O)Nc1ccc(NCc2ccc(F)cc2)nc1N`: the result was inactive.

Turning to `C[C@H]1c2cccc(O)c2C(O)=C2C(=O)[C@]3(O)C(O)=C(C(N)=O)C(=O)[C@@H](N(C)C)[C@@H]3[C@@H](O)[C@@H]21`, the molecule was classed as inactive.

Take `CC(C)C(=O)Nc1ccc([N+](=O)[O-])c(C(F)(F)F)c1`: the molecule was called inactive.

For the molecule `CC(C(=O)O)c1cccc(C(=O)c2ccccc2)c1` (configuration not stated), the molecule was called inactive.

Turning to `O=C1Cc2cc(CCN3CCN(c4nsc5ccccc45)CC3)c(Cl)cc2N1`, the result was inactive.

A further assay deals with UISO. Described as above. As to conditions: MCC and control cell lines, CellTiter-Glo viability, 72 h; series mostly up to 46 µM; activity change, negative = cytotoxicity: at the top concentration. Summed up:
as §1
`CN(C)C(=N)N=C(N)N`: the Potency result was “inactive”.

In the case of `CC12CC3CC(C)(C1)CC(N)(C3)C2`, the Potency entry is “inactive”.

As to `Clc1ccc2c(c1)C(N1CCNCC1)=Nc1ccccc1O2`, the Potency entry was “inactive”.

On to `CCOC(=O)Nc1ccc(NCc2ccc(F)cc2)nc1N`, for which the Potency result is “inactive”.

On to `NCCCCCC(=O)O`, for which the Potency entry was “inactive”.

For `O=C(c1ccc(OCCN2CCCCC2)cc1)c1c(-c2ccc(O)cc2)sc2cc(O)ccc12`, the Potency entry was “inactive”.

Take `Cn1c(=O)c2c(ncn2C)n(C)c1=O`: the Potency entry is “inactive”.

For the molecule `CN1C2CCC1CC(OC(=O)C(CO)c1ccccc1)C2` (configuration not stated), the “activity change, negative = cytotoxicity” value was 2.06% (inactive).

On to `CS(=O)(=O)Nc1ccc([N+](=O)[O-])cc1Oc1ccccc1`, for which the Potency entry was “inactive”.

`Cn1cnc2c1c(=O)[nH]c(=O)n2C`: the “activity change, negative = cytotoxicity” value was -1.39% (inactive).

With `CC(C)C(=O)Nc1ccc([N+](=O)[O-])c(C(F)(F)F)c1`, the Potency entry is “inactive”.

Regarding `O=c1c(O)c(-c2ccc(O)c(O)c2)oc2cc(O)cc(O)c12`, the “activity change, negative = cytotoxicity” value was 9.72% (inactive).

`CN(C)c1nc(N(C)C)nc(N(C)C)n1`: the Potency entry was “inactive”.

In the case of `CC(C(=O)O)c1cccc(C(=O)c2ccccc2)c1` (configuration not stated), the Potency result is “inactive”.

Take `CCCNCC(O)COc1ccccc1C(=O)CCc1ccccc1` (configuration not stated): the Potency result was “inactive”.

In the case of `Clc1ccc(C(c2ccccc2Cl)C(Cl)Cl)cc1` (configuration not stated), the Potency result was “inactive”.

Take `Nc1ccn([C@H]2CC[C@@H](CO)O2)c(=O)n1`: the Potency entry is “inactive”.

For `NS(=O)(=O)c1cc2c(cc1Cl)NCNS2(=O)=O`, the Potency result is “inactive”.

Turning to `Nc1nc2c(ncn2COC(CO)CO)c(=O)[nH]1`, the Potency entry is “inactive and 18.7 µM (active)”.

Regarding `NC(=O)NO`, the Potency result is “inactive and 4.69 µM (active)”.

Turning to `CC(C)NCC(O)COc1ccc(CCOCC2CC2)cc1` (configuration not stated), the Potency result is “inactive”.

Turning to `COc1ccc(CCN(C)CCCC(C#N)(c2ccc(OC)c(OC)c2)C(C)C)cc1OC` (configuration not stated), the Potency entry was “inactive”.

As for `C[C@@H]1CC(=O)NN=C1c1ccc(NN=C(C#N)C#N)cc1`, the Potency is 21.1 µM (active).

For `CS(=O)(=O)CCNCc1ccc(-c2ccc3ncnc(Nc4ccc(OCc5cccc(F)c5)c(Cl)c4)c3c2)o1`, the “activity change, negative = cytotoxicity” value was -4.47% (inactive).

On to `COc1nc(C)nc(Cl)c1NC1=NCCN1`, for which the Potency result is “inactive”.

In the case of `Cc1ccc(-c2cc(C(F)(F)F)nn2-c2ccc(S(N)(=O)=O)cc2)cc1`, the Potency result is “inactive”.

Take `O=C1N(c2ccccc2)c2ccccc2C1(Cc1ccncc1)Cc1ccncc1`: the Potency result is “inactive”.

For `CN1C(C(=O)Nc2ccccn2)=C(O)c2ccccc2S1(=O)=O`, the “activity change, negative = cytotoxicity” value was -8.25% (inactive).

On to `Cc1cnc(C(=O)NCCc2ccc(S(=O)(=O)NC(=O)NC3CCCCC3)cc2)cn1`, for which the Potency result is “inactive”.

Take `CCc1cccc2c3c([nH]c12)C(CC)(CC(=O)O)OCC3` (configuration not stated): the Potency result was “inactive”.

`O=C1Cc2cc(CCN3CCN(c4nsc5ccccc45)CC3)c(Cl)cc2N1`: the Potency is 15 µM (active) and inactive.

As for `Cc1cn([C@H]2C=C[C@@H](CO)O2)c(=O)[nH]c1=O`, the Potency result was “inactive”.

For the molecule `CC(C)(C)C(=O)Oc1ccc(S(=O)(=O)Nc2ccccc2C(=O)NCC(=O)O)cc1`, the Potency result was “inactive”.

(Values after PubChem BioAssay (NCATS).)
